The whole screen tested about 370,000 compounds, of which about 2,400 (0.65%) were called active. This is one part of a sample in which actives are shown more often than they occur. Values without a mark were called inactive.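 How the source made its calls: active means inhibition above the screen-wide mean plus 3 SD (cut at about 13% in these data); inactive means the rest.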
tested on: HIV-1 integrase (with human LEDGF/p75); experiment: blockers of LEDGF/p75-dependent integrase strand transfer – biochemical, TR-FRET, high throughput, primary screen (AID 743269); conditions: TR-FRET IN-LEDGF/p75 DNA integration, Eu/Cy5; at 3.7 µM; active compounds read high;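 further: signal is the Cy5 over europium emission ratio at 671 and 618 nm; 0% = plate median of compound wells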

Point of comparison: CCOC(=O)c1c(C)oc(C)c(C(=O)OCC)c1=O, inhibition 3.08%. Against it:
- Cc1c[nH]c2cccc(-c3ccc(Cl)cc3)c12 — higher, 4.29%
- C[C@@H]1CN([C@@H](C)CO)C(=O)c2cccc(NC(=O)Nc3cccc4ccccc34)c2O[C@H]1CN(C)S(=O)(=O)c1ccccc1F — lower, 3.05%
- C#CCN([C@H](C(=O)OC)C(C)CC)S(=O)(=O)c1ccccc1Br (some centres not stated) — lower, 2.37%
- Cc1cc(=O)[nH]c(SCC(=O)Nc2ccc(F)cc2F)n1 — lower, -4.09%
- CCC(=O)Nc1ccc2c(c1)C(=O)N(C)[C@@H]1CC[C@@H](CC(=O)NCCc3ccccc3)O[C@H]1CO2 — lower, -2.65%
- COC(=O)C[C@@H]1CC[C@@H]2[C@H](COc3ccc(NC(=O)c4cccc(F)c4)cc3C(=O)N2C)O1 — higher, 7.98%
- Cc1ccc(-n2c(COc3ccccc3)nnc2SCC(=O)Nc2ccc3c(c2)OCCO3)cc1 — lower, -2.45%
- C=CCn1c2ccccc2c2nnc(SC(CC)C(=O)Nc3nc(C)c(C(=O)OCC)s3)nc21 (configuration not stated) — lower, -2.02%
- C=CCn1c(SCC(=O)CC(=O)OCC)nc2cc(C(=O)N3CCC(C(N)=O)CC3)ccc2c1=O — lower, -1.71%
- COc1cccc(N2CCN(CC(=O)N(C)Cc3ccc(F)cc3)CC2)c1 — lower, -2.54%
- COC(=O)[C@]12C[C@H](CC(=O)N3CCOCC3)C(=O)N(Cc3ccc(Cl)cc3Cl)C1=C[C@H](COCc1ccccc1)O[C@@H]2C — lower, 0.62%
- Cc1ccc(C(=O)C2CCN(CC(=O)NCCC(C)C)CC2)cc1 — lower, 0.16%
- COc1ccc(CN(CCN2CCOCC2)C(=O)c2ccc(C)cc2)cc1OC — lower, -0.71%
- CCOC(=O)c1cccc(NC(=O)CN(C)S(=O)(=O)c2ccc(-c3cocn3)s2)c1 — lower, 2.14%
- CCCCC(=O)N[C@@H]1CC[C@@]23CCCN2C(=O)CCC[C@H]3[C@H]1C — lower, 0.47%
- COc1ccnc(C(=O)N2CCC(Oc3cccnc3)CC2)c1 — lower, -0.27%
- COCc1cc(C)nc2sc(C(=O)NC3CCCCC3)c(N)c12 — lower, 0.63%
- COc1ccc(-c2c(C(C)=O)c(C)nc3sc4c(=O)n(-c5ccc(C)cc5)nnc4c23)cc1 — lower, -0.97%
- Clc1ccc(-n2c(COc3ccccc3)nnc2SCc2nc3ccccc3[nH]2)cc1 — lower, -0.48%
- O=C(Nc1cc(Cl)cc(Cl)c1)OCCN1CCCC12CCC(c1ccccc1)CC2 (configuration not stated) — lower, -0.23%
- Cc1ccc(-n2c(SCC(=O)Nc3ccc(S(=O)(=O)Nc4nccs4)cc3)nnc2-c2ccncc2)cc1 — lower, -1.61%
- CCOC(=O)c1c(C)oc2cc(Br)c(OCC(N)=O)cc12 — lower, -0.08%
- COC(=O)CC1CCc2cc(C)cc(C(CC(C)C)NC(=O)[C@H](CC(C)C)NC(=O)OCc3ccccc3)c2O1 (some centres not stated) — lower, -0.18%
- CCN(C(=O)[C@@H](C1CC1)[C@@H](O)c1ccc2ccccc2c1)c1ccccc1 — lower, -2.01%
- O=C(Nc1nc2ccc(Cl)cc2s1)c1cc(-c2ccc(Cl)cc2)nc2ccccc12 — higher, 6.18%
- CN(C)c1ccc(NC(=O)NC2CCCCN(Cc3ccc(Cl)cc3)C2=O)cc1 (configuration not stated) — higher, 6.63%
- CCn1c(=O)n2n(c1=O)[C@@]1(C=C3CCCC[C@H]32)N=C(NC(=O)c2ccccc2)N(Cc2ccccc2)[C@H]1Cc1ccccc1 — lower, 2.19%
- CC(=O)Nc1nc2ncccn2c1-c1ccc(C(F)(F)F)cc1 — higher, 4.33%
- CCC(C)[C@@H](C(=O)OC)N(CCc1cn(Cc2ccccc2)nn1)S(=O)(=O)c1ccccc1Br (some centres not stated) — lower, 1.03%
- CC(C)CNc1cccc2c1S(=O)(=O)N(Cc1cn(Cc3ccccc3C(F)(F)F)nn1)Cc1ccccc1O2 — lower, -0.84%
- CCOC(=O)[C@]12CCCC3=C1N(CCC3)C(=O)[C@@H](CC(=O)NCC13CC4CC(CC(C4)C1)C3)C2 — lower, 0.85%
- O=C(NCc1ccco1)C1CCCN(S(=O)(=O)c2ccc(Cl)s2)C1 (configuration not stated) — lower, -0.9%
- COC(=O)c1cc(OC)c(OC)cc1NC(=O)CSc1ccc(C)cc1 — lower, -3.23%
- COc1ccc(OC)c(NC(=O)CSc2nc(-c3ccccc3)cc(=O)[nH]2)c1 — lower, 2.74%
- C=CCN(C(=O)[C@@H](CCCC)[C@@H](O)c1ccc(Cl)cc1)c1ccccc1 — lower, 2.74%
- CCc1ccc(CN(C)C(C)C(=O)Nc2ccc(S(=O)(=O)N3CCCC3)cc2)cc1 (configuration not stated) — lower, -3.86%
- CC(C(=O)Nc1ccc(S(=O)(=O)N2CCCC2)cc1)N(C)Cc1ccc(F)cc1 (configuration not stated) — lower, -5.41%
- Nn1c(SCC(=O)Nc2ccc(S(N)(=O)=O)cc2)nnc1-c1n[nH]c2c1CCC2 — higher, 5.06%
- COC(=O)C1CN(CC(C)C)CCS(=O)(=O)N1Cc1ccc(C)cc1 (configuration not stated) — lower, 1.62%
- COc1cc(NC(=O)C2CCCN(S(=O)(=O)c3ccc(C(C)(C)C)cc3)C2)cc(OC)c1 (configuration not stated) — lower, 2.62%

In the case of Cc1ccc(N=C2NC(=O)/C(=C/C=C/c3ccco3)S2)cc1C, the inhibition is reported as 16.8% (active).
With C=CCn1c2ccccc2c2nnc(SCc3[nH]c(=O)[nH]c3C(=O)CCCCC(=O)OCC)nc21 the inhibition was 43.2% (active).
For CC(C)(C)C1C/C(=C/c2ccco2)C(=O)/C(=C/c2ccco2)C1 (configuration not stated), the inhibition was 79.5% (active).
With COCc1cc(C)nc2sc3c(=O)n(-c4cccc5ccccc45)nnc3c12 the inhibition was 18.6% (active).
Oc1cc(O)c2c(c1)OC(c1ccc(O)c(O)c1)C(O)C2 (configuration not stated) was tested, and the inhibition was 17.4% (active).
In the case of CCOC(=O)c1c(C)oc2cc(Sc3ccccc3)c(O)c(O)c12, the inhibition is reported as 23.4% (active).
With Cc1ccc(Cc2cnc(N)s2)o1 the inhibition was 31.2% (active).
For Clc1ccc(C2=CSC3=Nc4cccc5cccc(c45)N23)cc1, the inhibition was 37.2% (active).
For CCc1cc2cc(OC)ccc2nc1SCC(=O)Nc1cc(OC)c(OC)cc1C(=O)O, the inhibition was 17.2% (active).
For CN(CC(=O)Nc1ccc(S(=O)(=O)N2CCCC2)cc1)Cc1ccc(Cl)c(Cl)c1, the inhibition was 30.4% (active).
For CN(O)C(=S)c1ccccc1, the inhibition was 21.8% (active).

Reference: PubChem BioAssay AID743269 (The Scripps Research Institute Molecular Screening Center, 2014)
